Laboratory results: PubChem BioAssay AID781 (Emory University Molecular Libraries Screening Center, 2007)
Screen size: about 220,000 compounds; about 1,600 (0.73%) were called active.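 The calls were made as follows: active = inhibition above about 70% (limit read from the data); inactive = the rest.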 The entries come from a sample that favours actives as a whole.

Each compound was assayed against 14-3-3 protein zeta/delta (Bos taurus) (UniProt P63103) (assay: inhibitors of 14-3-3 zeta/Bad binding, primary screen, biochemical, TR-FRET, bovine 14-3-3 zeta (AID 781;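 also: 0% = full 14-3-3 plus peptide FRET controls and 100% = background without 14-3-3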)). Details: TR-FRET 14-3-3zeta/Dy647-pBad peptide displacement, 1 h; at 21.7 µM; hits give high values.
14-3-3 protein zeta/delta (Bos taurus), sequence (P63103 whole entry, looked up): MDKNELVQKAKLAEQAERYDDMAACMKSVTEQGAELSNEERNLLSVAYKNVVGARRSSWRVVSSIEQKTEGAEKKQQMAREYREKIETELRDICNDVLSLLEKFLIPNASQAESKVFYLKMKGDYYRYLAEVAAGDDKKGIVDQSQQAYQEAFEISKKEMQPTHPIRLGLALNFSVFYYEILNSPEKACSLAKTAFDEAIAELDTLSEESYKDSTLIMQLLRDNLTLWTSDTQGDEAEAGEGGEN

| Structure (SMILES) | inhibition |
| --- | --- |
| O=C(c1ccc2c(c1)N(Cc1ccc(F)cc1)C(=O)c1ccccc1S2(=O)=O)N1CCN(c2ccccn2)CC1 | -4.43% (inactive) |
| N#Cc1ccc(C(c2nnnn2CCc2ccccc2)N2CCCCCC2)cc1 (centres undefined) | 4.83% (inactive) |
| CC(=O)Nc1ccc(S(=O)(=O)NC2(C(F)(F)F)C(=O)NC(C)=C2C#N)cc1 (centres undefined) | -3.08% (inactive) |
| COc1cc(C(=O)N(Cc2ccc(N(C)C)cc2)C2CCS(=O)(=O)C2)cc(OC)c1OC (centres undefined) | 94.9% (active) |
| CC1CCC2(CC1)NC(=O)N(Cc1nnc(-c3cccs3)o1)C2=O (centres undefined) | 21.6% (inactive) |
| Cc1ccc(C(=O)OC(C)CN2CCOCC2)cc1 (centres undefined) | -4.58% (inactive) |
| COc1cccc(CNCCc2c[nH]c3ccccc23)c1OCc1ccccc1F | 29.9% (inactive) |
| Cc1ccc(C(C)NC(=O)Cn2nc(C)c([N+](=O)[O-])c2C)cc1 (centres undefined) | 5.36% (inactive) |
| CCc1ccccc1NC(=O)CN(C)C(=O)COc1ccc(C)nc1[N+](=O)[O-] | -17.4% (inactive) |
| COc1ccc(-n2c(SCC(=O)Nc3sc4c(c3C#N)CCCC4)nnc2-c2ccc(O)cc2)cc1 | 87.9% (active) |
| CN(CC(O)COc1ccc(S(=O)(=O)N2CCOCC2)cc1Cl)C1CCCCC1 (centres undefined) | -11.1% (inactive) |
| Cc1ccc(Nc2ccc(C(N)=O)cc2[N+](=O)[O-])cc1 | 0.31% (inactive) |
| Cc1nn(CC#N)c(=O)n1N(C)c1ncc(C(F)(F)F)cc1Cl | -20.5% (inactive) |
| CC(C)CNC(=O)COC(=O)/C=C/c1ccccc1[N+](=O)[O-] | -3.85% (inactive) |
| COC(=O)c1c(C)oc(C)c1S(=O)(=O)Nc1ccc(C(C)C)cc1 | 3.11% (inactive) |
| Cc1ccc(NC(=O)c2nc[nH]c2C(=O)N[C@@H](CCCCNC(=O)OC(C)(C)C)C(=O)OC(C)(C)C)cc1 | -8.93% (inactive) |
| CCCCOc1ccc(N(CC(=O)NC(C)C)C(=O)CCC(=O)Nc2ccccn2)cc1 | -8.63% (inactive) |
| C=CCn1c(N)c(C(=O)OCC(C)C)c2nc3ccccc3nc21 | 79.3% [fluorescence artefact?] (active) |
| Cn1c(-c2ccco2)nc2cc3ccccc3cc21 | 75.6% (active) |
| CCN(CC)CCNCC(=O)Nc1ccc(Oc2ccccc2)cc1 | 20.5% (inactive) |
| O=C(NNC(=S)NC1CC2CCC1C2)c1ccc(Cl)cc1 (centres undefined) | -16.9% (inactive) |
| COCCCNC(=S)NCCNc1nc2cc(C)c(C)cc2cc1C#N | -7.08% (inactive) |
| Cc1oc2nc(SCC(=O)Nc3ccc(S(N)(=O)=O)cc3)nc(NC(=O)c3ccccc3)c2c1C | -6.33% (inactive) |
| Cc1ccc(OCC(=O)NC(C)c2ccccc2)c([N+](=O)[O-])n1 (centres undefined) | 7.44% (inactive) |

| Structure (SMILES) | inhibition |
| --- | --- |
| COc1ccc(C(=O)N(Cc2ccc(N(C)C)cc2)C2CCS(=O)(=O)C2)cc1 (centres undefined) | -0.9% (inactive) |
| CCCCN(C)C(=O)c1ccc2c(c1)N(CC)C(=O)c1ccccc1S2(=O)=O | 75.6% (active) |
| COc1ccc(OC(C)C(=O)NCCc2nc3ccccc3[nH]2)cc1 (centres undefined) | 4.28% (inactive) |
| CCN(CC)CC(=O)Nc1sc2c(c1C(=O)c1ccccc1C)CCC2 | -10.9% (inactive) |
| COc1ccc(N2CCN(C(=O)c3ccc4c(Cl)c5c(nc4c3)CCCC5)CC2)cc1 | -10.1% (inactive) |
| Cc1cccc(N2CCN(C(=O)/C=C/c3ccco3)CC2)c1C | -4.76% (inactive) |
| c1ccc(-c2ccccc2OCCN2CCCCC2)cc1 | 40.5% (inactive) |
| Cc1cccc(NC(=S)NCCc2ccc(F)cc2)c1C | 1.39% (inactive) |
| COc1ccccc1CNCc1cccs1 | 0.7% (inactive) |
| Nc1nnc(SCCN2C(=O)c3ccccc3S2(=O)=O)s1 | 5.12% (inactive) |
| Nc1nc(-c2sc3nc4c(cc3c2N)CCCC4)nc(N2CCOCC2)n1 | -13.9% (inactive) |
| COc1ccc(N2CCN(Cc3nnc(-c4ccccc4)o3)CC2)cc1 | -10.5% (inactive) |
| O=C(Nc1ccc([N+](=O)[O-])cc1)C1(c2ccccc2)CCOCC1 | -1.28% (inactive) |
| CC(O)CN(Cc1ccc(Cl)cc1)CC(C)O (centres undefined) | 85.5% (active) |
| N/C(=N\OC(=O)Cc1ccccc1[N+](=O)[O-])c1ccc(Br)cc1 | 93.1% (active) |
| CC1CCC2(CC1)NC(=O)N(CC(=O)c1cccn1C)C2=O (centres undefined) | 73.9% (active) |
| CCN(c1ccccc1)S(=O)(=O)c1ccc(NC(=O)C(C)(C)C)cc1 | 4.53% (inactive) |
| O=C(CSc1ccsc1[N+](=O)[O-])N1CCCCC1 | -7.81% (inactive) |
| COc1ccc(C(c2nnnn2Cc2cccs2)N2CCN(c3ccccc3)CC2)cc1OC (centres undefined) | -7.19% (inactive) |
| CCCN(CCC)S(=O)(=O)c1ccc(C(=O)N2CC3CCC(CC3)C2)cc1 | -3.48% (inactive) |
| COC(=O)CNC(=O)c1ccc2c(c1)S(=O)(=O)c1ccccc1C2=O | 2.96% (inactive) |
| COc1cc(CN2CC(C)CC(C)C2)cc([N+](=O)[O-])c1O (centres undefined) | -15.1% (inactive) |
| COC(=O)c1sc(SC)c(S(=O)(=O)C(C)C)c1N/N=C(\C#N)S(=O)(=O)c1ccccn1 | -11.7% (inactive) |
| c1ccc(COc2ccccc2CNCc2cccnc2)cc1 | 77.2% (active) |

| Structure (SMILES) | inhibition |
| --- | --- |
| Cc1ccccc1NC(=O)CNc1ccccc1N1CCCCC1 | -11.4% (inactive) |
| Cc1ccc(S(=O)(=O)N(C)C)cc1NC(=O)c1n[nH]c(=O)c2ccccc12 | 1.22% (inactive) |
| Cn1cc(/C=C/C(=O)N2CCCC(C(=O)c3ccc(C(F)(F)F)cc3)C2)cn1 (centres undefined) | -7.47% (inactive) |
| CCc1ccc(S(=O)(=O)NCC(O)COc2ccc(OC)cc2)cc1 (centres undefined) | -1.31% (inactive) |
| Cc1nc2nc(SCC(=O)c3ccccc3)[nH]c2cc1Br | -3% (inactive) |
| COC(=O)Cc1nc2ccccc2[nH]1 | 78.5% (active) |
| Cc1ccc(S(=O)(=O)/N=S(\C)C(C)C)cc1 (centres undefined) | 1.1% (inactive) |
| CC(C)OCCCNc1ncnc2c1[nH]c1ccc(F)cc12 | -11% (inactive) |
| CN1C(=O)/C(=N/OC(=O)c2ccccc2Br)c2ccccc21 | 9.1% (inactive) |
| O=C(Nc1ccccc1Cl)c1ccccc1S(=O)(=O)c1ccccc1[N+](=O)[O-] | 5.14% (inactive) |
| Cc1cc(NC(=O)OC(C)C)ccc1-c1ccc(NC(=O)OC(C)C)cc1C | 12% (inactive) |
| CCCCn1c(=S)[nH]c2ccccc2c1=O | 10.7% (inactive) |
| COCCCNCC(=O)Nc1sc(C)c(C)c1C(=O)OC | 78.7% (active) |
| Cc1nc2ccccc2nc1N/N=C/c1ccc(O)cc1O | -9.43% (inactive) |
| CCOC(=O)c1c(NC(=O)c2cccs2)sc(C)c1C | 10.5% (inactive) |
| CN1c2ccccc2-c2nc3ccccc3n2C1c1ccco1 (centres undefined) | -9.91% (inactive) |
| O=C(NNc1cc(Cl)cc(Cl)c1)c1c(F)cccc1Cl | -1.3% (inactive) |
| CC(=O)Nc1ccc(S(=O)(=O)Nc2nccc(/C=C/c3ccccc3F)n2)cc1 | -3.98% (inactive) |
| Cc1ccc(-c2csc(-c3cc(C)on3)n2)cc1 | 0.81% (inactive) |
| COc1cc(/C=N\NC(=O)c2nonc2N)c(OC)cc1Br | 71.1% [fluorescence artefact?] (active) |
| Cn1c(N)c(C(=O)COC(=O)c2ccccc2NCc2ccco2)c(=O)n(C)c1=O | 0.84% (inactive) |
| Cc1csc(NC(=O)C2CCCN2C(=O)OCC(C)C)n1 (centres undefined) | -4.68% (inactive) |
| CC(=O)Nc1ccc(OCC(=O)NCc2ccc(C)cc2)cc1 | -8.65% (inactive) |
| S=c1[nH]nc(-c2ccco2)n1/N=C/c1ccccc1 | -2.42% (inactive) |

| Structure (SMILES) | inhibition |
| --- | --- |
| O=C(NC(=S)N1CCN(Cc2ccccc2)CC1)c1ccccc1 | -19.4% (inactive) |
| Cc1nnc(SCCCCSc2nnc(C)c(=O)[nH]2)[nH]c1=O | -6.9% (inactive) |
| O=C(COC(=O)Cn1cnc2ccccc2c1=O)NCC12CC3CC(CC(C3)C1)C2 | 1.53% (inactive) |
| Cc1c(C)c(C)c2[nH]c(=S)[nH]c2c1C | -0.36% (inactive) |
| COc1ccc(-c2nc3n(c2Br)CCC3)cc1 | 73.6% (active) |
| CC(C)c1cc(C(=O)O)n[nH]1 | 65.1% (inactive) |
| COc1ccc(N2CCN(Cc3ccc(Br)s3)CC2)cc1 | 79.9% (active) |
| CC(=O)Nc1ccc(/C=N/Nc2ccc(C(=O)c3c(C)cc4ccccn34)cc2[N+](=O)[O-])cc1 | 84.9% (active) |
| CCc1cc2c(NC3CCCC3)ncnc2s1 | 12.9% (inactive) |
| CN(c1ccccc1)S(=O)(=O)c1cc(C(=O)Nc2nc3ccccc3[nH]2)ccc1Cl | 1.7% (inactive) |
| O=C(NCc1cccs1)c1cc(-c2ccccn2)nc2ccc(Br)cc12 | 90.8% (active) |
| COc1ccc(/C=C(\NC(=O)c2ccc(OCC(C)C)cc2)C(=O)OCc2ccco2)cc1 | 2.32% (inactive) |
| O=C(Nc1ccc(Cl)cn1)c1cnn2cccnc12 | 81.6% (active) |
| COc1cc(OC)c(/C=N/NC(=O)c2ccc([N+](=O)[O-])cc2)cc1Br | 5.09% (inactive) |
| COCc1c(N)c(C)nc(Cl)c1C#N | -17% (inactive) |
| O=[N+]([O-])c1ccc(N=Cc2c(O)ccc3ccccc23)cc1 | 2.73% (inactive) |
| S=c1[nH]nc(-c2ccccc2)n1/N=C/c1c[nH]c2ccccc12 | -8.9% (inactive) |
| S=C(NCCc1ccccc1)Nc1ccccc1 | -1.72% (inactive) |
| O=[N+]([O-])c1cccc(/C([O-])=C(/C(=S)Nc2ccccc2F)[n+]2ccccc2)c1 | -7.84% (inactive) |
| CC(Sc1nc2c([nH]c3ccccc32)c(=O)n1C)c1ccccc1 (centres undefined) | 98.1% (active) |
| O=C(N/N=C/c1ccccn1)c1cccnc1 | -10.3% (inactive) |
| CCCCCCNS(=O)(=O)c1ccccc1Br | -7.16% (inactive) |
